Structures are written as SMILES. Results filed as inconclusive are left out. Active and inactive are the calls of the source. Calls follow the shape of the dose curve; as a rule, active = well fitted inhibition curve with a large enough effect; inconclusive = small, poorly fitted or top-dose-only effect; inactive = flat fitted curve, though single readings scatter.

The test system of this test is CRL-7250. Description: qHTS assay to identify novel small-molecules to repurpose for Merkel cell carcinoma treatment (AID 1296009). Also: nearly all actives have a fitted effect of over 60% in size. The note with it: MCC and control cell lines, CellTiter-Glo viability, 72 h; at 44.8 µM (top of the series) unless noted. In outline: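 qHTS format: cells treated with library compounds in DMSO across 8 (NPC) or 11 (MIPE) concentrations. Readout after 72 hr at 37 degree celsius was CellTiter-Glo luminescence.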
In the case of `C[C@H](NC(CCc1ccccc1)C(=O)O)C(=O)N1CCC[C@H]1C(=O)O` (stereo not given in full), the compound was classed as inactive. For the compound `C=CCc1ccc(O)c(OC)c1`, the call was inactive.

As to `CCNC(=O)/C=C/c1cccc(Br)c1`, the compound was called inactive.

For `NC1CCN(c2nc3c(cc2F)c(=O)c(C(=O)O)cn3-c2ccc(F)cc2F)C1` (stereo not given), the compound was classed as inactive. Turning to `CC[N+](CC)(CCNC(=O)C(=O)NCC[N+](CC)(CC)Cc1ccccc1Cl)Cc1ccccc1Cl`, the result was inactive.

`O=C1NCC2(CCN(CCc3ccccc3)CC2)O1`: the outcome was inactive. For the compound `CCOC(=O)O[C@]1(C(=O)OCCl)CC[C@H]2[C@@H]3CCC4=CC(=O)C=C[C@]4(C)[C@H]3[C@@H](O)C[C@@]21C`, the compound was classed as inactive. The entry for `CCOC(=O)C(O)c1ccccc1` (stereo not given) is “inactive”; for `O=C(Oc1ccccc1)c1ccccc1O` it is “inactive”. With `NS(=O)(=O)c1cc(Cl)c(Cl)c(S(N)(=O)=O)c1`, the call was inactive. Regarding `CN=C(NC#N)NCCSCc1nc[nH]c1C`, the compound was called inactive. On to `COc1c2occc2c(OC)c2c(=O)cc(C)oc12`, for which the compound was classed as inactive.

In the case of `CCOC(=O)/C=C(C)/C=C/C=C(C)/C=C/c1c(C)cc(OC)c(C)c1C`, the compound was called inactive. Regarding `Cc1c[nH]c2ccccc12`, the compound was classed as inactive. In the case of `O=C(O)c1ccccc1-c1ccc(C(F)(F)F)cc1`, the compound was classed as inactive.

On to `CCC(C(=O)OCCN(CC)CC)c1ccccc1` (stereo not given), for which the compound was called inactive. With `O=S(=O)(O)CCS`, the outcome was inactive.

Take `Nc1ncnc2c1ncn2[C@@H]1O[C@H](CO)[C@@H](O)[C@H]1O`: the compound was classed as inactive. Turning to `CC1(C)Oc2ccc(C#N)cc2[C@@H](N2CCCC2=O)[C@@H]1O`, the call was inactive. In the case of `CC[C@]12CCCN3CCc4c(n(c5ccccc45)[C@@](O)(C(=O)OC)C1)[C@@H]32`, the outcome was inactive.

These data come from PubChem BioAssay (NCATS).
